Inconclusive results are not listed. A number with no mark means an inactive call. Calls of active or inactive are those of the source. Calls follow the shape of the dose curve; as a rule, active = well fitted curve in the direction sought with a large enough effect; inconclusive = small, poorly fitted or top-dose-only effect, or another doubt; inactive = no such curve, though single readings can be large; an effect the other way counts as inactive or inconclusive.

For experiment [1], the target named is Cellular tumor antigen p53 (Homo sapiens) (UniProt P04637). In words: Primary qHTS for small molecule compounds that upregulate eGFP-tagged delta133p53alpha (in N-terminal) cells. (AID 2060322). Also: nearly all actives have a fitted effect of over 75% in size.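 As to activation: series mostly up to about 56 µM; 0% = DMSO vehicle and 100% = reference activator.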 To be noted: NCI-H358 eGFP-delta133p53alpha fluorescence, 24 h; activation: stronger effect = higher value. The gist of the method: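 NCI-H358 cells pre-induced 24 h with 10 ng/ml doxycycline to express N-terminal eGFP-delta133p53alpha, then dosed 24 h at 37C without doxycycline; fixed, Hoechst-stained, GFP intensity by laser scanning cytometry, normalized to DMSO (0%) and 57.5 uM 5-azacytidine (100%).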
On the technique in general: qHTS replaces the single test concentration by a dilution series.

Experiment [2] in a line: BET inhibitor-based combinations targeting novel dependencies in MECOM-rearranged (r) AML: SET-2 cell line (AID 2202231). Also: nearly all actives have a fitted effect of over 35% in size.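 As to viability: plate controls were DMSO treated cells for no effect and wells without cells for full effect.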 To be noted: SET-2 AML cells viability, CellTiter-Glo luminescence, 48 h; viability: stronger effect = lower value, concentration not given here. The gist of the method:
(§1)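 Luminescent ATP readout (CellTiter-Glo) after 48 hr drug exposure gives viability. Curves span 11 concentrations and are normalized to DMSO and empty wells. Activity is reported as area under the curve and its Z-transform within each cell line.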
On the technique in general: Cellular ATP, detected with luciferase, serves as a proxy for viable cell number.

Experiment [3] can be described thus: BET inhibitor-based combinations targeting novel dependencies in MECOM-rearranged (r) AML: OCI-AML3 cell line (AID 2202232). Also: nearly all actives have a fitted effect of over 35% in size. To be noted: Potency: OCI-AML3 viability. The gist of the method:
as §1

A short description of experiment [4]: BET inhibitor-based combinations targeting novel dependencies in MECOM-rearranged (r) AML: MV-4-11 cell line (AID 2202233). Also: nearly all actives have a fitted effect of over 45% in size. The gist of the method:
(§2)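 Luminescent ATP readout (CellTiter-Glo, 15 min at room temperature) after 48 hr drug exposure gave viability. Dose-response curves, normalized to DMSO and empty-well controls, were summarized as area under the curve and its mean-centred Z-score.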

Experiment [5] can be described thus: BET inhibitor-based combinations targeting novel dependencies in MECOM-rearranged (r) AML: HNT-34 cell line (AID 2202234). Also: nearly all actives have a fitted effect of over 35% in size. The gist of the method:
as §2

Experiment [6] in a line: BET inhibitor-based combinations targeting novel dependencies in MECOM-rearranged (r) AML: UCSD-AML1 cell line (AID 2202235). Also: nearly all actives have a fitted effect of over 40% in size. The method in brief:
as §2

Experiment [7] can be described thus: BET inhibitor-based combinations targeting novel dependencies in MECOM-rearranged (r) AML: AML-194 cell line (AID 2202237; also: nearly all actives have a fitted effect of over 40% in size). The method in brief:
as §1

Experiment [8] in a line: BET inhibitor-based combinations targeting novel dependencies in MECOM-rearranged (r) AML: AML-191 cell line (AID 2202236; also: nearly all actives have a fitted effect of over 35% in size). The gist of the method:
as §1
Potency is read from the fitted curve at half-maximal effect.

Cellular tumor antigen p53 (Homo sapiens), sequence (P04637 whole entry, looked up): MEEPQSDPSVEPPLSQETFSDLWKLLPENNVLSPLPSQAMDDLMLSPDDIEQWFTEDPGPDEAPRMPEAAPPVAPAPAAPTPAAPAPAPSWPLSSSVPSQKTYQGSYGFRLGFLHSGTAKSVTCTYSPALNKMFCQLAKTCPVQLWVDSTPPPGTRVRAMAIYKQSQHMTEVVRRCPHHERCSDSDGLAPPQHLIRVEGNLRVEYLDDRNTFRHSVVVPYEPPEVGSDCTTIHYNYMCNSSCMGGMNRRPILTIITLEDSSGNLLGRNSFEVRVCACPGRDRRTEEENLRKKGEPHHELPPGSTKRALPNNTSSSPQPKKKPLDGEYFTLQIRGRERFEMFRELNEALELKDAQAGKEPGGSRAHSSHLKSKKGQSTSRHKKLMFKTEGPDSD

Regarding `CN(C)c1ccc2nc3ccc(=[N+](C)C)cc-3sc2c1`, the Potency was 17.4 µM (active) in experiment [1]; 5.9 µM (active) in experiment [2]; 5.25 µM (active) in experiment [3]; 2.63 µM (active) in experiment [4]; 7.42 µM (active) in experiment [5]; 9.34 µM (active) in experiment [6]. Besides, the Potency in experiment [7] was 4.68 µM (active).

As for `O=C1C(Cl)=C(NCCN2CCOCC2)C(=O)c2ncccc21`, the Potency in experiment [1] is 27.3 µM (active); in experiment [2] it was 3.72 µM (active); in experiment [3], 3.72 µM (active); in experiment [4] it was 2.09 µM (active); in experiment [5], 5.9 µM (active); in experiment [6] it was 8.33 µM (active). Further, the Potency in experiment [8] and in experiment [7] was 7.42 µM (active) in each case.

For `Nc1ccn([C@@H]2CS[C@H](CO)O2)c(=O)n1`, the activation in experiment [1] was -9.96%. Besides, the viability (usually a read-out of living cells in per cent, often relative to untreated cells) in experiment [2] is 113%. Further, the Potency result in experiment [3], in experiment [4], in experiment [5] and in experiment [8] was “inactive” in each case.

Take `CCOC(=O)[C@H](CCc1ccccc1)N[C@@H](C)C(=O)N1CCC[C@H]1C(=O)O`: the activation in experiment [1] was 0%. Also, the viability in experiment [2] was 92.2%. Further, the Potency entry in experiment [3], in experiment [4], in experiment [5], in experiment [6], in experiment [8] and in experiment [7] was “inactive” throughout.

With `COc1cccc(OC)c1-c1cc(C(=O)NC2(C(=O)O)C3CC4CC(C3)CC2C4)nn1-c1ccnc2cc(Cl)ccc12` (stereo not given), the activation in experiment [1] was -14.3%. In addition, the viability in experiment [2] is 114%. In addition, the Potency result in experiment [3], in experiment [4], in experiment [5], in experiment [6], in experiment [8] and in experiment [7] was “inactive” in each case.

Consider `O=C(Nc1cc(Cl)cc2c1[nH]c1cnccc12)c1cccnc1`, for which, in experiment [1], the activation is 15.9%. Besides, the viability in experiment [2] was 102%. Further, the Potency entry in experiment [3], in experiment [4], in experiment [6], in experiment [8] and in experiment [7] was “inactive” throughout.

Take `CCCCCOC(=O)Nc1nc(=O)n([C@@H]2O[C@H](C)[C@@H](O)[C@H]2O)cc1F`: in experiment [1], the activation was -37.9%. Further, in experiment [2], the viability was 110%. Moreover, the Potency entry in experiment [3], in experiment [4], in experiment [6] and in experiment [7] was “inactive” each time.

Consider `C[C@@H]1C[C@H]2[C@@H]3CCC4=CC(=O)C=C[C@]4(C)[C@@]3(F)[C@@H](O)C[C@]2(C)[C@@]1(O)C(=O)CO`, for which the activation in experiment [1] was -11.9%. For the same molecule, in experiment [2], the viability is 112%. In addition, the Potency entry in experiment [3], in experiment [4] and in experiment [6] was “inactive” each time.

Turning to `Nc1nc2c(c(=O)[nH]1)N(C=O)[C@H](CNc1ccc(C(=O)N[C@@H](CCC(=O)O)C(=O)O)cc1)CN2`, the activation in experiment [1] is 10.2%. The viability in experiment [2] was 115%. In addition, the Potency result in experiment [3], in experiment [4], in experiment [6], in experiment [8] and in experiment [7] was “inactive” each time.

As for `COc1cccc2c1C(=O)c1c(O)c3c(c(O)c1C2=O)C[C@@](O)(C(=O)CO)C[C@@H]3O[C@H]1C[C@H](N)[C@H](O)[C@H](C)O1`, the Potency is 12.3 µM (active) in experiment [1]; 0.833 µM (active) in experiment [2]; 0.0468 µM (active) in experiment [3]; 0.0372 µM (active) in experiment [4]; 0.0934 µM (active) in experiment [6]; 0.186 µM (active) in experiment [8]. Besides, the Potency in experiment [7] is 0.186 µM (active).

On to `CCNC(=O)c1cc2c(-c3cc(OCCN4CCCC4)c(Cl)cc3Cl)nc(N)nc2s1`, for which the activation in experiment [1] was -12.6%. The Potency in experiment [2] was 2.88 µM (active); in experiment [3], 2.04 µM (active); in experiment [4], 0.363 µM (active); in experiment [6], 1.29 µM (active); in experiment [8] it was 1.82 µM (active).

In the case of `COc1ccc(S(=O)(=O)Nc2cc(-c3c(O)ccc4ccccc34)c(O)c3ccccc23)cc1`, the activation in experiment [1] is 23.1%. Besides, the Potency in experiment [2] was 11.8 µM (active); in experiment [3], 2.63 µM (active); in experiment [4], 0.833 µM (active); in experiment [6] it was 3.72 µM (active); in experiment [8], 1.86 µM (active); in experiment [7], 1.66 µM (active).

For `Nc1cccc2c1C(=O)N(C1CCC(=O)NC1=O)C2=O` (stereo not given), in experiment [1], the activation was 28.8%. For the same molecule, in experiment [2], the viability was 112%. For the same molecule, the Potency entry in experiment [3], in experiment [5] and in experiment [7] was “inactive” each time. The Potency in experiment [4] was 0.0013 µM (active).

`CCCCCCCCc1ccc(CCC(N)(CO)CO)cc1`: in experiment [1], the activation is 2.16%. In addition, the Potency was 26.3 µM (active) in experiment [2]; 13.2 µM (active) in experiment [3]; 14.8 µM (active) in experiment [4]; 18.6 µM (active) in experiment [5]; 16.6 µM (active) in experiment [8]; 14.8 µM (active) in experiment [7].

Take `C[C@]12CC[C@@H]3c4ccc(O)cc4CC[C@H]3[C@H]1[C@@H](O)[C@@H](O)[C@H]2O`: the activation in experiment [1] was 9.46%. Moreover, in experiment [2], the viability was 104%. In addition, the Potency result in experiment [3], in experiment [4], in experiment [5], in experiment [8] and in experiment [7] was “inactive” in each case.

For the molecule `c1ccc2c(-c3cnn4cc(-c5ccc(N6CCNCC6)cc5)cnc34)ccnc2c1`, in experiment [1], the activation was 75.9%. Besides, the Potency in experiment [2] is 3.32 µM (active); in experiment [3] it was 2.95 µM (active); in experiment [4], 0.934 µM (active); in experiment [6] it was 2.95 µM (active); in experiment [8], 2.63 µM (active); in experiment [7], 2.63 µM (active).

Turning to `O=C(O)[C@@H](c1ccc(OCc2ccc3ccccc3n2)cc1)C1CCCC1`, in experiment [1], the activation is -11.6%. Besides, in experiment [2], the viability was 99.7%. Besides, the Potency entry in experiment [3], in experiment [6], in experiment [8] and in experiment [7] was “inactive” throughout. Besides, in experiment [4], the Potency was 13.2 µM (active).

For the molecule `NC(=O)C1CCCc2c1[nH]c1ccc(Cl)cc21` (stereo not given), the activation in experiment [1] is 10.6%. Further, the viability in experiment [2] was 104%. For the same molecule, the Potency entry in experiment [3], in experiment [4], in experiment [5], in experiment [8] and in experiment [7] was “inactive” each time.

Take `CCN(CC)CCCCNc1ncc2cc(-c3cc(OC)cc(OC)c3)c(NC(=O)NC(C)(C)C)nc2n1`: the activation in experiment [1] is 27.9%. Also, the Potency in experiment [2] was 20.9 µM (active); in experiment [3], 16.6 µM (active); in experiment [4] it was 11.8 µM (active); in experiment [5], 8.33 µM (active); in experiment [8], 18.6 µM (active); in experiment [7] it was 16.6 µM (active).

Values taken from PubChem BioAssay (NCATS).
